PubChem BioAssay
Where “and” joins values, the source holds several entries; their conditions need not be identical. Equal entries are not always repeated. A number with no mark means an inactive call. Calls of active or inactive are those of the source.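 How the source made its calls, unless noted: active means inhibition above the screen-wide mean plus 3 SD, about 51%; inactive means the rest.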

test system: not listed separately; test: Nile Red efflux blockade in pump-expressing yeast – validation compound set, multiplex, phenotypic, pilot screen (AID 588506;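 active means efflux inhibition above 0.42, the validation set average plus 4 SD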;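 further: Nile Red retained in cells so higher fluorescence means more efflux inhibition; 0 = negative control wells and 1 = enniatin B 25 µM full block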); details: S. cerevisiae pump-expressing triplex, Nile Red efflux flow cytometry; at 10 µM; hits give high values; the pumps come from Candida albicans

**Q.** Which efflux inhibition (fraction of control) does the source give for O=C(Cc1ccccc1[N+](=O)[O-])NCc1ccncc1 here?
**A.** -0.03

**Q.** For Cn1nc(-c2ccc(Cl)cc2)nc2c(=O)n(C)c(=O)nc1-2, which efflux inhibition (fraction of control) is on record?
**A.** 0.12

**Q.** With O=C(O)CCCCCNC(=O)Nc1ccc2c(c1)OCCO2 as the compound, how does the efflux inhibition (fraction of control) read?
**A.** 0.12

**Q.** Which efflux inhibition (fraction of control) does the source give for COc1ccc(S(N)(=O)=O)cc1C(N)=O here?
**A.** 0.02

**Q.** With Cc1occc(=O)c1O as the compound, how does the efflux inhibition (fraction of control) read?
**A.** -0.06

**Q.** Which efflux inhibition (fraction of control) does the source give for C[C@]12CCC3C(CC=C4C[C@@H](O)CC[C@@]43C)C1CCC2[C@]1(C)CCC(=O)O1 (stereo partly drawn) here?
**A.** 0.48 (active)

**Q.** Which efflux inhibition (fraction of control) does the source give for CC(=O)N(CCC1(c2ccc(C)cc2)CCOC(C(C)C)C1)Cc1ccco1 (stereo not drawn) here?
**A.** 0.05

**Q.** For O=C(CCc1ccccc1)Nc1ccccc1C(F)(F)F, which efflux inhibition (fraction of control) is on record?
**A.** 0.18

**Q.** For CN(C)C(=O)Oc1cccc([N+](C)(C)C)c1, which efflux inhibition (fraction of control) is on record?
**A.** 0 and -0.13

**Q.** With CCOc1ccc(C(NC(C)=O)c2ccc(OC)c(OC)c2)cc1 (stereo not drawn) as the compound, how does the efflux inhibition (fraction of control) read?
**A.** -0.63

**Q.** For COc1ccccc1N=CC1=C(O)CC(c2ccccc2)CC1=O (stereo not drawn), which efflux inhibition (fraction of control) is on record?
**A.** -0.24

**Q.** With O=C1CC(c2ccc(O)cc2)Oc2cc(O)cc(O)c21 (stereo not drawn) as the compound, how does the efflux inhibition (fraction of control) read?
**A.** -0.26

**Q.** For O=C(NCCO)c1ccc(Cl)c(Cl)c1, which efflux inhibition (fraction of control) is on record?
**A.** 0.78 (active)

**Q.** For N/C(Cc1ccc(Cl)cc1Cl)=N\OC(=O)c1ccc(Br)o1, which efflux inhibition (fraction of control) is on record?
**A.** -0.39

**Q.** For CC1=NN(C(=O)c2ccc(Br)cc2)C(O)(c2ccccc2)C1 (stereo not drawn), which efflux inhibition (fraction of control) is on record?
**A.** 0.36

**Q.** Which efflux inhibition (fraction of control) does the source give for Clc1cc(-c2ccc(/C=N/n3cnnc3)o2)ccc1Br here?
**A.** -0.36

**Q.** With O=c1oc2c(CN3CCCCC3)c(O)ccc2c2c1CCCCC2 as the compound, how does the efflux inhibition (fraction of control) read?
**A.** -0.16

**Q.** With Cc1ccc(-c2nnc(-c3ccc4c(c3)OCO4)o2)cc1 as the compound, how does the efflux inhibition (fraction of control) read?
**A.** 0.04

**Q.** For CC1(C)CC(=O)c2cn3c(nc2C1)nc1ccccc13, which efflux inhibition (fraction of control) is on record?
**A.** -0.12

**Q.** For COc1ccc(C(=O)N2c3cc4c(cc3C(C)=CC2(C)C)OCO4)cc1, which efflux inhibition (fraction of control) is on record?
**A.** -0.04

**Q.** Which efflux inhibition (fraction of control) does the source give for CCc1oc2ccccc2c1C(=O)c1cc(Br)c(O)c(Br)c1 here?
**A.** 0.01

**Q.** With Cc1oc2cc(O)cc(O)c2c(=O)c1-c1ccc2c(c1)OCCCO2 as the compound, how does the efflux inhibition (fraction of control) read?
**A.** 0.01

**Q.** Which efflux inhibition (fraction of control) does the source give for CCCC(=O)Nc1ncnc2c1ncn2[C@@H]1O[C@@H]2COP(=O)(O)O[C@H]2[C@H]1OC(=O)CCC here?
**A.** -0.06

**Q.** Which efflux inhibition (fraction of control) does the source give for O=C(Cc1ccccc1)NCC(=O)OCC(=O)c1ccccc1Cl here?
**A.** -0.42

**Q.** With CC/C(=C(\c1ccc(O)cc1)c1ccc(OCCN(C)C)cc1)c1ccccc1 as the compound, how does the efflux inhibition (fraction of control) read?
**A.** 0.29

**Q.** For CC(C)(C)C(=O)Nc1cccc(OC(F)(F)C(F)Cl)c1 (stereo not drawn), which efflux inhibition (fraction of control) is on record?
**A.** -0.04

**Q.** For Cc1ccc(/C(=C\CN2CCCC2)c2ccccn2)cc1, which efflux inhibition (fraction of control) is on record?
**A.** 0.01

**Q.** With CC(C)(C)c1ccc(/C=C/C(=O)N2CCCCC2)cc1 as the compound, how does the efflux inhibition (fraction of control) read?
**A.** 0.26

**Q.** For Cn1c(=O)[nH]c(=O)c2c1nc(NCc1ccco1)n2CCCc1ccccc1, which efflux inhibition (fraction of control) is on record?
**A.** -0.07

**Q.** With CN(C)CCOC(=O)C(c1ccccc1)C1(O)CCCC1 (stereo not drawn) as the compound, how does the efflux inhibition (fraction of control) read?
**A.** 0.05

**Q.** With COc1ccccc1C(=O)Oc1ccc2c(c1)O/C(=C\c1ccncc1)C2=O as the compound, how does the efflux inhibition (fraction of control) read?
**A.** 0.17

**Q.** With CC(=O)CCCCn1c(=O)c2c(ncn2C)n(C)c1=O as the compound, how does the efflux inhibition (fraction of control) read?
**A.** 0.49 (active)

**Q.** For CS(=O)c1ccccc1O (stereo not drawn), which efflux inhibition (fraction of control) is on record?
**A.** -0.15

**Q.** For COc1cccc(OCc2nnc(-c3cccs3)o2)c1, which efflux inhibition (fraction of control) is on record?
**A.** 0.08

**Q.** For CCOC(=O)C(=O)N1CCN(c2ccccc2OC)CC1, which efflux inhibition (fraction of control) is on record?
**A.** -0.125

**Q.** With COc1ccc(CCN2C(=O)CSC2c2ccc(OC)c(OC)c2)cc1OC (stereo not drawn) as the compound, how does the efflux inhibition (fraction of control) read?
**A.** 0.05

**Q.** Which efflux inhibition (fraction of control) does the source give for CCCCCCCC(=O)OCC(O)CO (stereo not drawn) here?
**A.** 0.02

**Q.** Which efflux inhibition (fraction of control) does the source give for CN1CCN(C2=Nc3ccccc3Oc3ccc(Cl)cc32)CC1 here?
**A.** 0.19

**Q.** For Cc1ccc(CN2CCN(CCCc3ccccc3)CC2CCO)cc1 (stereo not drawn), which efflux inhibition (fraction of control) is on record?
**A.** -0.01

target: ATP-binding cassette sub-family B member 6 (Homo sapiens) (UniProt Q9NP58); test: blockers of ABCB6-driven porphyrin uptake – K562-ABCB6 cells, flow cytometry, validation set, pilot screen (AID 588550); details: K562-ABCB6 porphyrin accumulation, 1 h, at 10 µM, hits give high values;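 further: 0% = DMSO wells and 100% = benzethonium chloride 70 µM positive control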
Sequence (Q9NP58 whole entry, looked up): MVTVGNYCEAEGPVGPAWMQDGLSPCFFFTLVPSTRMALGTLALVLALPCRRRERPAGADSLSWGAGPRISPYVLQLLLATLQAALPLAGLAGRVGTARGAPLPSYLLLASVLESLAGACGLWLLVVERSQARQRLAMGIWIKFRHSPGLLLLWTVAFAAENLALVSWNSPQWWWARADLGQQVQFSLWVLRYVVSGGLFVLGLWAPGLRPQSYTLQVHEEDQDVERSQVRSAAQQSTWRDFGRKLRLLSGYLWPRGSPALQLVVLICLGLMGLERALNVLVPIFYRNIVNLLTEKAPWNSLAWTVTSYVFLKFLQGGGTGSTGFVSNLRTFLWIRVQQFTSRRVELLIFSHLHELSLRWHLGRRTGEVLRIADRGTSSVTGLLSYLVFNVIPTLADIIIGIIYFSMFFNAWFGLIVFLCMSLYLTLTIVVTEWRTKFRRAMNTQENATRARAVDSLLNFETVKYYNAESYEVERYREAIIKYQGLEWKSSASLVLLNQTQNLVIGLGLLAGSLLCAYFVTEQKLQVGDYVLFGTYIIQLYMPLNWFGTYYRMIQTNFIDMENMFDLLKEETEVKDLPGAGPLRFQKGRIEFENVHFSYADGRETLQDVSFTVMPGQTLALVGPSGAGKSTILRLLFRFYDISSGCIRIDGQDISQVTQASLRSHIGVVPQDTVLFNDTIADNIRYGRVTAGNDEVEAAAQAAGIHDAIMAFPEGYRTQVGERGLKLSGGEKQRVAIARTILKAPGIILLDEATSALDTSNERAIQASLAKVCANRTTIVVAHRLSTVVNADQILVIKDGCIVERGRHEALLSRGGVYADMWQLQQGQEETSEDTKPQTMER

**Q.** With O=C(Cc1ccccc1[N+](=O)[O-])NCc1ccncc1 as the compound, how does the inhibition read?
**A.** 2%

**Q.** Which inhibition does the source give for Cn1nc(-c2ccc(Cl)cc2)nc2c(=O)n(C)c(=O)nc1-2 here?
**A.** -16%

**Q.** With O=C(O)CCCCCNC(=O)Nc1ccc2c(c1)OCCO2 as the compound, how does the inhibition read?
**A.** 7%

**Q.** For COc1ccc(S(N)(=O)=O)cc1C(N)=O, which inhibition is on record?
**A.** 11%

**Q.** With Cc1occc(=O)c1O as the compound, how does the inhibition read?
**A.** 3%

**Q.** For C[C@]12CCC3C(CC=C4C[C@@H](O)CC[C@@]43C)C1CCC2[C@]1(C)CCC(=O)O1 (stereo partly drawn), which inhibition is on record?
**A.** 9%

**Q.** For CC(=O)N(CCC1(c2ccc(C)cc2)CCOC(C(C)C)C1)Cc1ccco1 (stereo not drawn), which inhibition is on record?
**A.** 9%

**Q.** For O=C(CCc1ccccc1)Nc1ccccc1C(F)(F)F, which inhibition is on record?
**A.** -2%

**Q.** Which inhibition does the source give for CN(C)C(=O)Oc1cccc([N+](C)(C)C)c1 here?
**A.** 2% and 4%

**Q.** For CCOc1ccc(C(NC(C)=O)c2ccc(OC)c(OC)c2)cc1 (stereo not drawn), which inhibition is on record?
**A.** 8%

**Q.** For COc1ccccc1N=CC1=C(O)CC(c2ccccc2)CC1=O (stereo not drawn), which inhibition is on record?
**A.** 12%

**Q.** For O=C1CC(c2ccc(O)cc2)Oc2cc(O)cc(O)c21 (stereo not drawn), which inhibition is on record?
**A.** 9%

**Q.** With O=C(NCCO)c1ccc(Cl)c(Cl)c1 as the compound, how does the inhibition read?
**A.** 9%

**Q.** With N/C(Cc1ccc(Cl)cc1Cl)=N\OC(=O)c1ccc(Br)o1 as the compound, how does the inhibition read?
**A.** 2%

**Q.** Which inhibition does the source give for CC1=NN(C(=O)c2ccc(Br)cc2)C(O)(c2ccccc2)C1 (stereo not drawn) here?
**A.** -9%

**Q.** Which inhibition does the source give for Clc1cc(-c2ccc(/C=N/n3cnnc3)o2)ccc1Br here?
**A.** -9%

**Q.** With O=c1oc2c(CN3CCCCC3)c(O)ccc2c2c1CCCCC2 as the compound, how does the inhibition read?
**A.** 4%

**Q.** Which inhibition does the source give for Cc1ccc(-c2nnc(-c3ccc4c(c3)OCO4)o2)cc1 here?
**A.** 2%

**Q.** Which inhibition does the source give for CC1(C)CC(=O)c2cn3c(nc2C1)nc1ccccc13 here?
**A.** -6%

**Q.** With COc1ccc(C(=O)N2c3cc4c(cc3C(C)=CC2(C)C)OCO4)cc1 as the compound, how does the inhibition read?
**A.** 10%

**Q.** Which inhibition does the source give for CCc1oc2ccccc2c1C(=O)c1cc(Br)c(O)c(Br)c1 here?
**A.** 12%

**Q.** For Cc1oc2cc(O)cc(O)c2c(=O)c1-c1ccc2c(c1)OCCCO2, which inhibition is on record?
**A.** 8%

**Q.** Which inhibition does the source give for CCCC(=O)Nc1ncnc2c1ncn2[C@@H]1O[C@@H]2COP(=O)(O)O[C@H]2[C@H]1OC(=O)CCC here?
**A.** 7%

**Q.** With O=C(Cc1ccccc1)NCC(=O)OCC(=O)c1ccccc1Cl as the compound, how does the inhibition read?
**A.** 17%

**Q.** With CC/C(=C(\c1ccc(O)cc1)c1ccc(OCCN(C)C)cc1)c1ccccc1 as the compound, how does the inhibition read?
**A.** 21%

**Q.** For CC(C)(C)C(=O)Nc1cccc(OC(F)(F)C(F)Cl)c1 (stereo not drawn), which inhibition is on record?
**A.** 5%

**Q.** With Cc1ccc(/C(=C\CN2CCCC2)c2ccccn2)cc1 as the compound, how does the inhibition read?
**A.** -16%

**Q.** Which inhibition does the source give for CC(C)(C)c1ccc(/C=C/C(=O)N2CCCCC2)cc1 here?
**A.** 8%

**Q.** For Cn1c(=O)[nH]c(=O)c2c1nc(NCc1ccco1)n2CCCc1ccccc1, which inhibition is on record?
**A.** -1%

**Q.** For CN(C)CCOC(=O)C(c1ccccc1)C1(O)CCCC1 (stereo not drawn), which inhibition is on record?
**A.** 14%

**Q.** With COc1ccccc1C(=O)Oc1ccc2c(c1)O/C(=C\c1ccncc1)C2=O as the compound, how does the inhibition read?
**A.** -9%

**Q.** For CC(=O)CCCCn1c(=O)c2c(ncn2C)n(C)c1=O, which inhibition is on record?
**A.** -3%

**Q.** With CS(=O)c1ccccc1O (stereo not drawn) as the compound, how does the inhibition read?
**A.** 11%

**Q.** For COc1cccc(OCc2nnc(-c3cccs3)o2)c1, which inhibition is on record?
**A.** -5%

**Q.** Which inhibition does the source give for CCOC(=O)C(=O)N1CCN(c2ccccc2OC)CC1 here?
**A.** 7%

**Q.** With COc1ccc(CCN2C(=O)CSC2c2ccc(OC)c(OC)c2)cc1OC (stereo not drawn) as the compound, how does the inhibition read?
**A.** 1%

**Q.** Which inhibition does the source give for CCCCCCCC(=O)OCC(O)CO (stereo not drawn) here?
**A.** 5%

**Q.** Which inhibition does the source give for CN1CCN(C2=Nc3ccccc3Oc3ccc(Cl)cc32)CC1 here?
**A.** 14%

**Q.** Which inhibition does the source give for Cc1ccc(CN2CCN(CCCc3ccccc3)CC2CCO)cc1 (stereo not drawn) here?
**A.** -8%
